Rows were chosen to be rich in hits. Some 2.4% of all compounds tested hit in one or more screens of this group.
Pol kappa inh-1 = blocks human DNA polymerase kappa activity; purified Pol kappa, fluorescent DNA synthesis assay, 10 min; Potency, µM (top dose mostly 107 µM), actives largely listed as inhibitors; Q9UBT6; 400,000 tested, 0.53% active
Target sequence (Q9UBT6 whole entry, looked up): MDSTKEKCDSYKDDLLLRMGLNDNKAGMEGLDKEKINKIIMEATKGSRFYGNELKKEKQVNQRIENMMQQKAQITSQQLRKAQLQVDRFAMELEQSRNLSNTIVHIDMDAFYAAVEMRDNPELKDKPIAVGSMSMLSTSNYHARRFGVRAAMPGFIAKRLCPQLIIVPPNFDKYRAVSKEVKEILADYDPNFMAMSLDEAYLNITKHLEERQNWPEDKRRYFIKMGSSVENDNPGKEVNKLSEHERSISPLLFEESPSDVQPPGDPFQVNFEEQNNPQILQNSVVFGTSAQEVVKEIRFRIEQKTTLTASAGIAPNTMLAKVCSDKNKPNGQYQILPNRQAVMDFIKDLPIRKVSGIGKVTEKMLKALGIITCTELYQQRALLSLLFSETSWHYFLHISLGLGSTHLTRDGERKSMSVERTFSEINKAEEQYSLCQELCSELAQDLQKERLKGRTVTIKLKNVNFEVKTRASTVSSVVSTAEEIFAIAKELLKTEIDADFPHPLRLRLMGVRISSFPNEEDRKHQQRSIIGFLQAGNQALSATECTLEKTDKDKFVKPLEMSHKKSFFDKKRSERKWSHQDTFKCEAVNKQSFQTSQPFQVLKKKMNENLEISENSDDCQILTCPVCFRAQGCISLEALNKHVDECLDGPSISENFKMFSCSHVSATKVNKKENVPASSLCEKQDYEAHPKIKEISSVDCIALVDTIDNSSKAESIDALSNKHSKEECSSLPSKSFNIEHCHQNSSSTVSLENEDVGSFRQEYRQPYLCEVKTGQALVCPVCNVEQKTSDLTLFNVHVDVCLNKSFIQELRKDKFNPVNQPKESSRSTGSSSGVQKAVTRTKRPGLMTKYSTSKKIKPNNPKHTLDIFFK
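Kinetic fluorescence readout at 0 and 10 min followed reaction start with substrate at 50 nM final. Beforehand, enzyme (10 nM Pol kappa) stood 15 min with compound at room temperature; buffer-only wells were negative controls.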
POLI inh = DNA polymerase iota (human) inhibition | 390,000 tested, 1% active | Q9UNA4 | Potency, µM (doses to about 115 µM), actives largely listed as inhibitors | Pol iota fluorescent replication assay, 10 min
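Fluorescent replication assay read twice, at 0 min and 10 min after adding 50 nM (final) substrate. Enzyme (10 nM) and compounds were first incubated 15 min at room temperature; enzyme-free buffer wells were negative controls.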
WRN helicase inh-1 = WRN helicase (human) inhibition; WRN helicase unwinding, fluorescent forked duplex, kinetic; Potency, µM (titrated, usually from 114 µM), actives largely listed as inhibitors; 360,000 tested, 0.46% active; AID 651768; further: nearly all actives have a fitted effect of over 55% in size
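WRN at 20 nM final preincubated with compound 15 min at room temperature; reaction started with 100 nM fluorophore/quencher forked duplex oligonucleotide and 2 mM ATP final. Unwinding followed kinetically by red fluorescence (ex 525, em 598 nm).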
Pol eta inh-1 = blocks human DNA polymerase eta activity | Q9Y253 | recombinant Pol eta, fluorescent DNA replication assay | Potency, µM (titrated, usually from 114 µM), actives largely listed as inhibitors | 390,000 tested, 1.2% active | AID 588591
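Pol eta at 10 nM preincubated with compounds 15 min at room temperature; reaction started with fluorescent substrate (50 nM final) and read kinetically at 0 and 10 min.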
FEN1 inh-1 = inhibitors of human flap endonuclease 1; 390,000 tested, 0.35% active; P39748; Recombinant FEN1 flap cleavage, fluorescence, 15 min; Potency, µM (titrated, usually from 114 µM), actives largely listed as inhibitors; further: nearly all actives have a fitted effect of over 65% in size
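In this screen, 50 nM flap DNA substrate was added to 10 nM FEN1 pretreated with compound for 15 min at room temperature; cleavage was followed with reads at 0 and 15 min, and Hill fitting gave concentration–response parameters.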
Pol beta inh = DNA polymerase beta (human) inhibition | Potency, µM (series often up to 114 µM), most hits filed as inhibitors | Pol beta primer extension/strand displacement, fluorescence kinetic | 340,000 tested, 1.3% active | AID 485314
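Values derive from four-parameter Hill fits of normalized kinetic data: reads at 0 and 10 min following addition of 50 nM substrate to 10 nM Pol beta preincubated 15 min with compound.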
TbPGK inh = blocks T. brucei phosphoglycerate kinase; shares compounds with Pol kappa inh-1; TbPGK coupled GAPDH assay, Kinase-Glo luminescence; Potency, µM (titrated, usually from 57.5 µM), most hits filed as inhibitors; 500 tested, 79% active; AID 686980; further: nearly all actives have a fitted effect of over 65% in size
Pol iota confirm = Confirm cherry-picked inhibitors of human polymerase iota; shares compounds with Pol kappa inh-1; Pol iota primer extension, TAMRA/BHQ fluorescence; Potency, µM, usual class: inhibitors; 1,500 tested, 77% active; AID 720496
GALK inh confirm = galactokinase (human) inhibition, confirmation; shares compounds with Pol eta inh-1; purified GALK, Kinase-Glo ATP depletion luminescence; Potency, µM (top dose mostly 115 µM), most hits filed as inhibitors; 150 tested, 70% active
Redox cycling = redox cycling activity in phenol red-HRP assay; 150 tested, 40% active; Potency, µM (titrated, usually from 115 µM), most hits filed as inhibitors; Phenol red-HRP H2O2 redox cycling, absorbance 600 nm; shares compounds with Pol eta inh-1
HEK293 viability = counter-screen for GALK inhibitors: HEK293 cell cytotoxicity | shares compounds with Pol eta inh-1 | HEK-293 viability, ATP luminescence (CellTiter-Glo), 24/48 h | Potency, µM (titrated, usually from 46.1 µM), actives largely listed as inhibitors | 170 tested, 10% active
Pol kappa inh-2 = Pol kappa (human) inhibition, cherry-pick confirmation; shares compounds with Pol eta inh-1; purified Pol-kappa, fluorescent strand-displacement substrate; Potency, µM, most hits filed as inhibitors; 920 tested, 76% active
Pol eta inh-2 = Pol eta (human) inhibition, cherry-pick confirmation; shares compounds with Pol eta inh-1; Pol eta primer extension, TAMRA/BHQ fluorescence, 10 min; Potency, µM, usual class: inhibitors; 2,600 tested, 64% active; AID 720502
FEN1 inh-2 = confirmation of human FEN1 inhibitors | shares compounds with FEN1 inh-1 | Potency, µM, usual class: inhibitors | FEN1 flap cleavage, TAMRA/BHQ2 fluorogenic DNA substrate | 880 tested, 79% active; further: nearly all actives have a fitted effect of over 60% in size
WRN helicase inh-2 = confirmation of human WRN helicase inhibitors; shares compounds with WRN helicase inh-1; WRN helicase DNA unwinding, fluorescence kinetic; Potency, µM (highest dose often 57.1 µM), actives largely listed as inhibitors; 610 tested, 63% active; further: nearly all actives have a fitted effect of over 65% in size
TO DNA binding = DNA binding via thiazole orange displacement | shares compounds with WRN helicase inh-1 | thiazole orange DNA binding displacement, fluorescence | Potency, µM (doses to about 57.1 µM), most hits filed as inhibitors | 610 tested, 10% active | AID 720499;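 further: drop in dye fluorescence marks compound binding to DNA; nearly all actives have a fitted effect of over 60% in size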
BLM counter = blocks human BLM helicase in WRN counterscreen; Recombinant BLM helicase DNA unwinding, red fluorescence; 610 tested, 60% active; shares compounds with WRN helicase inh-1; AID 720503; Potency, µM (doses to about 57.1 µM), actives largely listed as inhibitors; further: nearly all actives have a fitted effect of over 60% in size
Hits are given with their value; - = inactive; ? = inconclusive; . = no result given; [ ] = dose if it differs, or a comment. The call rests on the fitted dose curve; in most records, active means well fitted curve in the direction sought with a large enough effect; inconclusive means small, poorly fitted or top-dose-only effect, or another doubt; inactive means no such curve, though single readings can be large; an effect the other way counts as inactive or inconclusive.

SMILES	Pol kappa inh-1	POLI inh	WRN helicase inh-1	Pol eta inh-1	FEN1 inh-1	Pol beta inh	Pol iota confirm	Pol eta inh-2	WRN helicase inh-2	TO DNA binding	BLM counter	others
CN(C)CCNc1ncnc2oc(-c3ccccc3)c(-c3ccccc3)c12	-	?	-	-	?	-	.	.	.	.	.
COc1ccc(CCNC(=O)CCc2c(C)c3cc4c(C)c(C)oc4cc3oc2=O)cc1	-	?	.	-	-	-	.	.	.	.	.
N#CCCn1c(=O)c(-c2ccc(Cl)cc2)nc2cnc(N3CCNCC3)nc21	-	.	.	.	.	.	.	.	.	.	.
CCCN1CNc2c(c(=O)[nH]c(=S)n2CCc2cccc(OC)c2OC)C1	-	-	.	.	-	.	.	.	.	.	.
COc1ccccc1CNC(=O)COC(=O)c1cc(-c2ccco2)nc2ccccc12	22µM	7.1µM	35µM	14µM	50µM	5µM	21	24	19µM	?	17µM	Pol kappa inh-2=15
CCn1c(C(=O)Nc2cc(C)cc(C)c2)cc2sc(Cl)cc21	-	-	.	-	-	?	.	.	.	.	.
C/C(N)=C(/C#N)C(=O)CSc1nnc(Nc2cccc(C)c2)s1	?	?	?	20µM	?	40µM	75	?	-	-	?
O=[N+]([O-])c1cc2ccccc2c(O)c1O	.	.	?	4.5µM	.	.	12	7.6	12µM	-	0.68µM	Pol kappa inh-2=2.1;FEN1 inh-2=15
O=C1CCCC2=C1C(c1ccco1)Nc1ccc3ccccc3c12 (centres undefined)	28µM	6.3µM	18µM	2µM	50µM	6.3µM	7.5	19	15µM	-	3µM	TbPGK inh=15µM;FEN1 inh-2=76
COc1cc(=O)n2c(-c3ccccc3)csc2n1	-	-	-	-	-	-	.	.	.	.	.
CCCCN(C)C(=O)c1cc2cc3ccc(OC)cc3nc2s1	-	-	-	-	-	-	.	.	.	.	.
Cc1ccc(C2N=C(Nc3nc4ccccc4o3)NC3=C2C(=O)CC(C)(C)C3)cc1 (centres undefined)	-	-	.	.	-	.	.	.	.	.	.	HEK293 viability=-
O=c1cc(-c2cccc(O)c2)oc2cc(O)ccc12	-[19.4 µM]	.	.	.	.	.	.	.	.	.	.
O=C(NCc1cccs1)c1ccc2c(=O)n3nc(Nc4ccccc4)sc3nc2c1	-	-	.	?	-	?	?	.	19µM	-	3.4µM
O=C1C=CC(=O)N1c1ccccc1N1C(=O)C=CC1=O	?	40µM	?	?	?	.	?	?	.	.	.	FEN1 inh-2=?
CCCCCCNC(=O)c1cc(-c2ccco2)nc2ccccc12	50µM	?	40µM	13µM	-	7.9µM	27	30	?	-	17µM
O=C(O)c1ccc(S(=O)(=O)/N=C2\C=C(Nc3ccccc3F)C(=O)c3ccccc32)cc1	?	1.12µM	39.8µM	8.91µM	44.7µM	44.7µM	21.2	21.3	?	-	?	GALK inh confirm=7.49µM;Redox cycling=4.21µM;HEK293 viability=12.5µM;FEN1 inh-2=?
O=C1C(=Cc2ccco2)CCC1=Cc1ccco1	5µM	?	3.5µM	0.79µM	8.9µM	.	3	5.4	7.6µM	-	7.6µM	TbPGK inh=18µM;Pol kappa inh-2=2.7;FEN1 inh-2=17
Cc1ccc(CSc2cn(CC(=O)N3CCCCCC3)c3ccccc23)cc1	-	-	.	-	-	-	.	.	.	.	.
O=C1c2cccc(NCCNCCO)c2C(=O)c2cccc(NCCNCCO)c21	28µM	45µM	7.1µM	7.1µM	4µM	.	19	.	6.1µM	1.2µM	7.6µM	Pol kappa inh-2=19
O=c1c2cc(N3CCOCC3)ccc2[nH]c(=S)n1Cc1ccc(Cl)cc1	-	-	-	-	-	-	.	.	.	.	.
CC1=C(C(N)=O)C(c2cccs2)n2nc(-c3cccc(Cl)c3)nc2N1 (centres undefined)	-	-	-	-	-	-	.	.	.	.	.	GALK inh confirm=?;Redox cycling=-;HEK293 viability=-
CSC1SCC2C(=O)N(C)C(C(C)C)C(=O)OCC(NC(=O)c3cnc4ccccc4n3)C(=O)NC(C)C(=O)N(C)C1C(=O)N(C)C(C(C)C)C(=O)OCC(NC(=O)c1cnc3ccccc3n1)C(=O)NC(C)C(=O)N2C (centres undefined)	-	0.32µM	0.53µM	-	0.56µM	.	1.5	1.5	0.34µM	?	0.54µM	Pol kappa inh-2=0.75;FEN1 inh-2=0.6
C=CCOC(=O)c1cc(-c2ccc(/C=C3\C(=O)NC(=O)C(C#N)=C3C)o2)ccc1Cl	28µM	?	11µM	3.5µM	79µM	13µM	67	30	15µM	?	6.8µM
Cc1nc(Nc2nc3ccccc3o2)nc2c1C(=O)CC(C)(C)C2	.	.	.	.	.	.	.	.	.	.	.	HEK293 viability=-
O=C1/C(=C\c2cc([N+](=O)[O-])ccc2O)SC(=S)N1Cc1ccc(Cl)cc1	-	?	6µM	?	22µM	3.2µM	34	24	5.4µM	-	3µM	FEN1 inh-2=38
O=C(O)c1ccc(Nc2c3ccccc3nc3ccccc23)cc1	-	-	-	-	-	-	.	.	.	.	.
COc1ccc(C2Nc3ccccc3NC3=C2C(=O)CC(C)(C)C3)cc1 (centres undefined)	-	?	-	-	-	-	.	.	.	.	.
O=C(Nc1ccc2oc(=O)ccc2c1)c1ccc(-c2cccc([N+](=O)[O-])c2)o1	-	-	10µM	32µM	?	2.8µM	21	.	?	?	1.5µM
